Measured values from PubChem BioAssay (NCATS).
Unmarked numbers belong to inactive results. Results filed as inconclusive are left out. The source made the active and inactive calls. Calls come from the whole dose curve; as a rule, active = well fitted curve in the direction sought with a large enough effect; inconclusive = small, poorly fitted or top-dose-only effect, or another doubt; inactive = no such curve, though single readings can be large; an effect the other way counts as inactive or inconclusive.

These molecules were tested against Cytochrome P450 3A4 (Homo sapiens) (UniProt P08684) (assay: qHTS Assay for Inhibitors and Substrates of Cytochrome P450 3A4 (AID 884; note: nearly all actives have a fitted effect of over 50% in size; for activity change, negative = inhibition: % is set by controls: 0 for no effect and ±100 for the full control effect)). Settings: recombinant CYP3A4, Luciferin-PPXE luminescence; series mostly up to 57.1 µM; activity change, negative = inhibition: at the top concentration.
Chain of Cytochrome P450 3A4 (Homo sapiens) (P08684 whole entry, looked up): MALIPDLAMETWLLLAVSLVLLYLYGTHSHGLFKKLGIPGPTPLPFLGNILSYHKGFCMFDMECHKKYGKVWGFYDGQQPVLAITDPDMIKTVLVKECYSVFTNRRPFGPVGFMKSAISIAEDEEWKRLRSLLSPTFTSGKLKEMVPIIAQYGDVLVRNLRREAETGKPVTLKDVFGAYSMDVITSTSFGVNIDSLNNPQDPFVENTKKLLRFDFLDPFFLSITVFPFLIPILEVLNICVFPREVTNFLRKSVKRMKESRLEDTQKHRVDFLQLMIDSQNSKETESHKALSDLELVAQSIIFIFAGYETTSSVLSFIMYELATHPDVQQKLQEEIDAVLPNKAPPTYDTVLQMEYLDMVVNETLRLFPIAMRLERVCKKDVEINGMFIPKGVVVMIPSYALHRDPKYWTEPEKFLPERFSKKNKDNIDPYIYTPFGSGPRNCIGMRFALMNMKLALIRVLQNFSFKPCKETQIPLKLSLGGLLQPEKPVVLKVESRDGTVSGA
Outline: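 20 nM human CYP3A4 with 25 uM Luciferin-PPXE (at KM) in 200 mM KPO4, preincubated 10 min with compound; NADPH regeneration started a 60 min RT reaction. Luciferin detected by luminescence, normalized to 57 uM ketoconazole as full inhibition.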
Potency is the fitted concentration of half-maximal effect.

In order of rising activity change, negative = inhibition:
1. CN1CCc2nc(CO)c(CO)cc2C1  -11.6% [at 11.4 µM]
2. CCC1CN2CCC1CC2C(Oc1cc2ccccc2c2ccccc12)c1ccnc2ccc(O)cc12 (configuration not stated)  -10.8% [at 11.4 µM]
3. C[C@@]12CC[C@@H]3[C@H](CCC4=CC(=O)CC[C@]43C)[C@@H]1CC[C@@H]2C(=O)Cn1cnc2c(=S)nc[nH]c21  119% [at 11.4 µM]

`O=[N+]([O-])c1ccc(S(=O)(=O)Cc2ccccc2)c([N+](=O)[O-])c1` was tested, and the Potency was 0.316 µM (active).
With `CC[C@H](C(=O)[C@H](C)[C@H](O)[C@H](C)CCc1ccc(C)c(O)c1C(=O)O)[C@H]1O[C@](CC)([C@@H]2CC[C@@](O)(CC)[C@H](C)O2)C[C@H]1C` the Potency was 7.94 µM (active).
With `COc1cc2c3cc1Oc1c(OC)c(OC)cc4c1[C@@H](Cc1ccc(O)c(c1)Oc1ccc(cc1)C[C@@H]3N(C)CC2)N(C)CC4` the Potency was 20 µM (active).
`CC1=C2C(=COC(C)C2C)C(=O)C(C(=O)O)=C1O` (configuration not stated) was tested, and the Potency was 15.8 µM (active).

In order of rising “activity change, negative = inhibition” value:
1. O=C1NO[C@@H]2CN[C@@H](C(=O)O)[C@H]12  -5.5%
2. CC(C)C(C)/C=C/C(C)C1CCC2C3=CCC4CC(=O)CC[C@@]4(C)C3CC[C@]21C (some centres not stated)  95.3%

These molecules were tested against Cytochrome P450 3A4 (Homo sapiens) (UniProt P08684) (assay: qHTS Assay for Activators of Cytochrome P450 3A4 (AID 885; note: nearly all actives have a fitted effect of over 65% in size)). Settings: recombinant CYP3A4, Luciferin-PPXE luminescence, 60 min; series mostly up to 57.1 µM; activity change, positive = activation: at the top concentration.
Outline: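 Steps: enzyme/substrate mix dispensed; compound added, 10 min RT; NADPH regeneration solution added, 60 min RT; luciferin detection buffer stops reaction; 20 min later luminescence measured.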

In order of rising activity change, positive = activation:
1. O=[N+]([O-])c1ccc(S(=O)(=O)Cc2ccccc2)c([N+](=O)[O-])c1  -105% [at 11.4 µM]
2. COCOc1ccc(Br)cc1C(=O)/C=C\c1ccc2c(c1)OCO2  -91.5% [at 11.4 µM]
3. COC(=O)C1C(c2ccccc2)C2C(=O)c3c(OC)cc(OC)cc3O[C@@]12c1ccc(OC)cc1 (some centres not stated)  -68.8% [at 11.4 µM]
4. COC(=O)[C@H]1C(=O)c2ccccc2O[C@@](C(=O)OC)(c2ccccc2)[C@@H]1c1ccccc1  -63.3% [at 11.4 µM]
5. c1ccc(-c2cc3c(nc2-c2ccccc2)CCNC3)cc1  -45.7% [at 11.4 µM]

In order of falling “activity change, positive = activation” value:
1. C[C@@]12C=CC(=O)C=C1CC[C@@H]1C2=CC[C@]2(C)[C@@H]1CC[C@H]2C(=O)CN1CCN(c2cc(N3CCCC3)nc(N3CCCC3)n2)CC1  -71.9%
2. COc1ccc2[nH]c(C(=O)c3ccccc3)cc2c1  -74.2%
3. CC1=C2C(=COC(C)C2C)C(=O)C(C(=O)O)=C1O (configuration not stated)  -74.5%
4. COc1cc2c(cc1OC)C1C(=O)c3c(O)cc4c(c3OC1CO2)C=CC(C)(C)O4 (configuration not stated)  -86.1%
5. CC1(C)C(=O)C=C[C@]2(C)C1CC(=O)[C@]1(C)C2CC[C@@]2(C)C(c3ccoc3)OC(=O)C3O[C@@]321 (some centres not stated)  -101%
6. CC1=CC[C@@H]2[C@@H](C1)c1c(O)cc(CC#CCCCNS(C)(=O)=O)cc1OC2(C)C  -103%
7. CC(C)C1C(=O)N2CCCC2[C@]2(O)O[C@@](NC(=O)[C@@H]3C=C4c5cccc6[nH]cc(c56)C[C@H]4N(C)C3)(C(C)C)C(=O)N12 (some centres not stated)  -109%

With `CC(C)C(C)/C=C/C(C)C1CCC2C3=CCC4CC(=O)CC[C@@]4(C)C3CC[C@]21C` (some centres not stated) the Potency was 25.1 µM (active).
